KCNQ2 pot: potentiators of rat KCNQ2 potassium channel. Potassium voltage-gated channel subfamily KQT member 2 (Rattus norvegicus), O88943. CHO-K1 KCNQ2, FluxOR thallium flux fluorescence; active compounds read high. B-score at 10 µM. actives 0.54% (n = 310,000). AID 2239, 2010;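 active = fluorescence ratio B-score at least 3 SD of library B-scores, with initial fluorescence B-score within 3 of them, cut at about 5.3 in these data; same plate scores as AID 2156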;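 also: B-score of peak minus minimum over baseline fluorescence ratio after K+ and Tl+ stimulus; positive B-score means potentiation of KCNQ2 with more thallium influx and brighter signal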
KCNQ2 block: rat KCNQ2 potassium channel inhibitors, primary screen, cell-based, CHO-K1, FluxOR thallium flux, B-score | Potassium voltage-gated channel subfamily KQT member 2 (Rattus norvegicus), O88943 | 20 min; active compounds read low | B-score at 10 µM | actives 1.1% (n = 310,000) | AID 2156, 2009;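 active = fluorescence ratio B-score at most minus 3 library SDs, with starting brightness B-score within 2 library SDs, cut at about -5.5 in these data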
Kir21 confirm: mouse Kir2.1 channel blockers, retest, confirmation, cell-based, FluxOR thallium flux, duplicate. shares compounds with KCNQ2 pot. Kir2.1-expressing cells, FluxOR thallium flux fluorescence; active compounds read low. Tl flux remaining, % of negative control (active compounds read low), % at 10 µM. actives 41% (n = 2,300). AID 2032, 2009;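 active = Primary-screen hit whose thallium flux fell at least 3 control SD below untreated wells in both duplicates, with normal baseline fluorescence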
HEK293 ctr: parental HEK293 activity in Kir2.1 inhibitor counter-screen | FluxOR signal as % of negative control (100 = no effect), % at 10 µM | actives 19% (n = 2,300) | shares compounds with KCNQ2 pot | parental HEK293 cells, FluxOR thallium flux fluorescence; 0% = unstimulated blank wells | AID 2105;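 active = dye signal at least 3 control SD above or below untreated wells in both duplicates, raw fluorescence within 3, either direction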;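 also: percent is based on the flux ratio of peak minus minimum fluorescence over baseline F0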
Calls only; i = inactive; nt = no result given. These entries were drawn from the full list.

SMILES	KCNQ2 pot	KCNQ2 block	others
Cc1c(Cl)ccc2c(C(=O)NCCN3CCCCC3)cc(-c3ccccn3)nc12	nt	i
O=C(CSc1ncn(-c2ccccc2)n1)NCc1ccccc1	nt	i
CCOC(=O)c1[nH]c(C)c(C(=O)NCc2ccc(OC)cc2)c1C	nt	i
Cc1ccc(OCC(=O)N2CCOCC2)c([N+](=O)[O-])n1	nt	i
COc1cc(NS(=O)(=O)c2ccc(NC(=S)NC(=O)CC(C)C)cc2)nc(OC)n1	i	i
C=CCOC(=O)CC(NC(=O)c1ccccc1)c1ccccc1 (configuration not stated)	nt	i
O=C(Cn1nc(-c2ccccc2)ccc1=O)NCCCN1CCOCC1	nt	i

Screens (PubChem)
